Experimental data taken from the supplement of paper PMC10849652.
About 7,900 targets were measured; listed, in parts, are those with a hit and a random draw of the rest. About 0.6% of all pairs of compound and target were hits.

Molecular target: AAGAB (UniProt Q6PD74)
Test: log2 fold change, soluble protein after heating vs DMSO (PISA); higher = thermal stabilisation; K562 cells, 10 uM, 30 min; active = over 0.2 and 3.5 SD of the protein, either way, in both replicates (recomputed)
Outline: (§1)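 For each measurement, 10 μM compound was applied for 30 min to K562 cells at 2×10^6 cells/mL. Aliquots were heated for 3 min across 48°C-58°C, pooled, and extracted in PBS with 0.5% NP-40 at 4°C; the supernatant after 21,000xg for 90 min was soluble protein. This was quantified by TMTpro 16plex LC-MS/MS with channel sums equalised, and thermal stability was reported relative to control samples from duplicates, on a log2 fold-change scale.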

Chain of AAGAB (Q6PD74 whole entry, looked up): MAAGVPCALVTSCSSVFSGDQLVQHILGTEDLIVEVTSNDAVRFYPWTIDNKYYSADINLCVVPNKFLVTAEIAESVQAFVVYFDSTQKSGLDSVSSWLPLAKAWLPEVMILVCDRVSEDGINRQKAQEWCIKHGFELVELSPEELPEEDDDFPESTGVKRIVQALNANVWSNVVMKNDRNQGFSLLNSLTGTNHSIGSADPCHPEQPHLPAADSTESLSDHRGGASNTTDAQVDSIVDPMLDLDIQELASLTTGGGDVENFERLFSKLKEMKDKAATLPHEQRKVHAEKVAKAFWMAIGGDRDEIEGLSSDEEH

log2 fold change, inactive:
Cc1ccc(-n2nc(C(C)(C)C)cc2NC(=O)Nc2ccc(OCCN3CCOCC3)c3ccccc23)cc1 [doramapimod] 0.017
CCCS(=O)(=O)Nc1ccc(F)c(C(=O)c2c[nH]c3ncc(-c4ccc(Cl)cc4)cc23)c1F [vemurafenib] -0.012
NC(=O)Nc1cc(-c2cccc(F)c2)sc1C(=O)N[C@H]1CCCNC1 -0.071
Cc1nc(Nc2n[nH]c3c2CN(C(=O)N[C@H](CN(C)C)c2ccccc2)C3(C)C)c2sccc2n1 -0.109
COc1ccc(Cn2ccc3ccc(C(=O)NO)cc32)cc1 -0.017
FC(F)(F)c1ccc(/C=C/c2nc(COc3ccc(CCCCn4ccnn4)cc3)co2)cc1 [mubritinib] 0.017
Cc1cccc(-c2[nH]c(C(C)(C)C)nc2-c2ccc3nccnc3c2)n1 -0.036
Cc1cn(-c2cc(NC(=O)c3ccc(C)c(Nc4nccc(-c5cccnc5)n4)c3)cc(C(F)(F)F)c2)cn1 [nilotinib] -0.077
COc1cc(Nc2ncc3c(n2)-c2ccc(Cl)cc2C(c2c(F)cccc2OC)=NC3)ccc1C(=O)O [alisertib] 0.062
COC(=O)[C@H](CCSC)NC(=O)c1ccc(NC[C@@H](N)CS)cc1-c1ccccc1 -0.029
Cc1nc(Nc2ncc(C(=O)Nc3c(C)cccc3Cl)s2)cc(N2CCN(CCO)CC2)n1 [dasatinib] -0.161
O=C(O)c1ccc2c(c1)nc(Nc1cccc(Cl)c1)c1ccncc12 [silmitasertib] 0.071
CON(C)C(=O)N1N=C(c2cc(F)ccc2F)S[C@@]1(CCCN)c1ccccc1 [filanesib] 0.041
Oc1cc(-c2nc(-c3ccccc3)[nH]c2-c2ccncc2)ccc1Cl 0.066
c1cc(OCCN2CCCCC2)cc(-c2n[nH]c3ccc(-c4nnc[nH]4)cc23)c1 -0.158
CN1CCN(CCOc2cc(OC3CCOCC3)c3c(Nc4c(Cl)ccc5c4OCO5)ncnc3c2)CC1 [saracatinib] 0.168
NCC(=O)Nc1ccc(-n2nc(C(F)(F)F)cc2-c2ccc3c(ccc4ccccc43)c2)cc1 -0.011
CO[C@H]1C[C@@H]2CC[C@@H](C)[C@@](O)(O2)C(=O)C(=O)N2CCCC[C@H]2C(=O)O[C@H]([C@H](C)C[C@@H]2CC[C@H](n3cnnn3)[C@H](OC)C2)CC(=O)[C@H](C)/C=C(\C)[C@@H](O)[C@@H](OC)C(=O)[C@H](C)C[C@H](C)/C=C/C=C/C=C/1C [zotarolimus] -0.093
Cc1ccc(C(=O)N(CCCN)[C@@H](c2nc3cc(Cl)ccc3c(=O)n2Cc2ccccc2)C(C)C)cc1 [ispinesib] -0.017
Cc1ccc(NC(=O)c2cccc(C(C)(C)C#N)c2)cc1Nc1ccc2ncn(C)c(=O)c2c1 -0.153
CC(C)N(C[C@H]1O[C@@H](n2cnc3c(N)ncnc32)[C@H](O)[C@@H]1O)[C@H]1C[C@@H](CCc2nc3cc(C(C)(C)C)ccc3[nH]2)C1 [pinometostat] 0.147
CS(=O)(=O)N1CCN(Cc2cc3nc(-c4cccc5[nH]ncc45)nc(N4CCOCC4)c3s2)CC1 [pictilisib] 0.039
CN1CCc2c(c3ccccc3n2Cc2ccc(C(=O)NO)cc2)C1 [Tubastatin A] 0.016
Cc1cc(SCc2sc(-c3ccc(C(F)(F)F)cc3)nc2C)ccc1OCC(=O)O 0.051
NC1(c2ccc(-c3nc4ccn5c(=O)[nH]nc5c4cc3-c3ccccc3)cc2)CCC1 -0.174
CC[C@H](C)n1cc(C)c2c(C(=O)NCc3c(C)cc(C)[nH]c3=O)cc(-c3ccc(N4CCNCC4)nc3)cc21 0.058
O=C1NC(=O)C(c2cnc3ccccn23)=C1c1cn2c3c(cc(F)cc13)CN(C(=O)N1CCCCC1)CC2 -0.109
CN1CC[C@H](c2c(O)cc(O)c3c(=O)cc(-c4ccccc4Cl)oc23)[C@H](O)C1 [alvocidib] 0.008
CC(C)C[C@@H](C=O)NC(=O)[C@H](CC(C)C)NC(=O)[C@H](CC(C)C)NC(=O)OCc1ccccc1 0
CCn1c(C(=O)N(C2CC2)C2CC2)cc2c3c(ncn3C)c(Nc3cc(C)n(C)n3)nc21 0.073

Molecular target: AAK1 (UniProt A0A096LP25)
Test: as above
Outline: as §1

log2 fold change, inactive:
Cc1ccc(-n2nc(C(C)(C)C)cc2NC(=O)Nc2ccc(OCCN3CCOCC3)c3ccccc23)cc1 [doramapimod] -0.013
CCCS(=O)(=O)Nc1ccc(F)c(C(=O)c2c[nH]c3ncc(-c4ccc(Cl)cc4)cc23)c1F [vemurafenib] -0.016
NC(=O)Nc1cc(-c2cccc(F)c2)sc1C(=O)N[C@H]1CCCNC1 0.318
Cc1nc(Nc2n[nH]c3c2CN(C(=O)N[C@H](CN(C)C)c2ccccc2)C3(C)C)c2sccc2n1 0.104
COc1ccc(Cn2ccc3ccc(C(=O)NO)cc32)cc1 -0.089
FC(F)(F)c1ccc(/C=C/c2nc(COc3ccc(CCCCn4ccnn4)cc3)co2)cc1 [mubritinib] -0.124
Cc1cccc(-c2[nH]c(C(C)(C)C)nc2-c2ccc3nccnc3c2)n1 0
Cc1cn(-c2cc(NC(=O)c3ccc(C)c(Nc4nccc(-c5cccnc5)n4)c3)cc(C(F)(F)F)c2)cn1 [nilotinib] -0.084
COc1cc(Nc2ncc3c(n2)-c2ccc(Cl)cc2C(c2c(F)cccc2OC)=NC3)ccc1C(=O)O [alisertib] 0.002
COC(=O)[C@H](CCSC)NC(=O)c1ccc(NC[C@@H](N)CS)cc1-c1ccccc1 0.023
Cc1nc(Nc2ncc(C(=O)Nc3c(C)cccc3Cl)s2)cc(N2CCN(CCO)CC2)n1 [dasatinib] -0.18
O=C(O)c1ccc2c(c1)nc(Nc1cccc(Cl)c1)c1ccncc12 [silmitasertib] -0.072
CON(C)C(=O)N1N=C(c2cc(F)ccc2F)S[C@@]1(CCCN)c1ccccc1 [filanesib] -0.01
Oc1cc(-c2nc(-c3ccccc3)[nH]c2-c2ccncc2)ccc1Cl 0.017
c1cc(OCCN2CCCCC2)cc(-c2n[nH]c3ccc(-c4nnc[nH]4)cc23)c1 0.142
CN1CCN(CCOc2cc(OC3CCOCC3)c3c(Nc4c(Cl)ccc5c4OCO5)ncnc3c2)CC1 [saracatinib] 0.147
NCC(=O)Nc1ccc(-n2nc(C(F)(F)F)cc2-c2ccc3c(ccc4ccccc43)c2)cc1 -0.085
CO[C@H]1C[C@@H]2CC[C@@H](C)[C@@](O)(O2)C(=O)C(=O)N2CCCC[C@H]2C(=O)O[C@H]([C@H](C)C[C@@H]2CC[C@H](n3cnnn3)[C@H](OC)C2)CC(=O)[C@H](C)/C=C(\C)[C@@H](O)[C@@H](OC)C(=O)[C@H](C)C[C@H](C)/C=C/C=C/C=C/1C [zotarolimus] -0.095
Cc1ccc(C(=O)N(CCCN)[C@@H](c2nc3cc(Cl)ccc3c(=O)n2Cc2ccccc2)C(C)C)cc1 [ispinesib] 0.011
Cc1ccc(NC(=O)c2cccc(C(C)(C)C#N)c2)cc1Nc1ccc2ncn(C)c(=O)c2c1 -0.131
CC(C)N(C[C@H]1O[C@@H](n2cnc3c(N)ncnc32)[C@H](O)[C@@H]1O)[C@H]1C[C@@H](CCc2nc3cc(C(C)(C)C)ccc3[nH]2)C1 [pinometostat] -0.033
CS(=O)(=O)N1CCN(Cc2cc3nc(-c4cccc5[nH]ncc45)nc(N4CCOCC4)c3s2)CC1 [pictilisib] 0.16
CN1CCc2c(c3ccccc3n2Cc2ccc(C(=O)NO)cc2)C1 [Tubastatin A] -0.05
Cc1cc(SCc2sc(-c3ccc(C(F)(F)F)cc3)nc2C)ccc1OCC(=O)O -0.048
NC1(c2ccc(-c3nc4ccn5c(=O)[nH]nc5c4cc3-c3ccccc3)cc2)CCC1 0.048
CC[C@H](C)n1cc(C)c2c(C(=O)NCc3c(C)cc(C)[nH]c3=O)cc(-c3ccc(N4CCNCC4)nc3)cc21 -0.005
O=C1NC(=O)C(c2cnc3ccccn23)=C1c1cn2c3c(cc(F)cc13)CN(C(=O)N1CCCCC1)CC2 -0.159
CN1CC[C@H](c2c(O)cc(O)c3c(=O)cc(-c4ccccc4Cl)oc23)[C@H](O)C1 [alvocidib] -0.009
CC(C)C[C@@H](C=O)NC(=O)[C@H](CC(C)C)NC(=O)[C@H](CC(C)C)NC(=O)OCc1ccccc1 0.065
CCn1c(C(=O)N(C2CC2)C2CC2)cc2c3c(ncn3C)c(Nc3cc(C)n(C)n3)nc21 -0.041
